Consider 7 compounds from PubChem BioAssay (EPA / NIEHS).

Assay [1] in a line: ACEA_ER_80hr: ACEA Biosciences xCELLigence Real-Time Cell Analysis on Estrogen Receptor Agonism for Proliferation (AID 2282667; active means hit-call score of the fitted dose curve at least 0.9, where 1 is the maximum). The settings on record: T47D proliferation, impedance (xCELLigence), 80 h. The method in brief: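 T47D human breast cells were seeded on electrode plates, monitored overnight, then exposed continuously to compounds in eight-point 1:4 dilutions from 100 uM (max 0.5% DMSO). Impedance-based growth was read at 80 h, fitted upward relative to DMSO.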

A short description of assay [2]: APR_HepG2_CellCycleArrest_24hr: Apredica 24-hour HepG2 Assay for Cell Cycle Arrest (AID 2282905).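 Further: cell cycle arrest scored as ratio of 2N to 4N nuclear DNA content.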 Conditions: imaging, actives raise or lower the signal. The method in brief: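 After 24 h exposure at 0.39–200 uM in 0.5% DMSO, fixed cells received Hoechst 33342 staining. Imaging quantified per-nucleus DNA content; gain or loss fitted against DMSO controls.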
Assay [3] is described as follows: APR_HepG2_NuclearSize_24hr: Apredica 24-hour HepG2 Assay for Nuclear Size (AID 2282907). The settings on record: high-content imaging, actives raise or lower the signal. The method in brief:
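Nuclear size from Hoechst 33342-stained, formaldehyde-fixed HepG2 nuclei imaged by high-content microscopy, after 24 h dosing at ten concentrations from 0.39 to 200 uM in 0.5% DMSO; gain or loss relative to DMSO baseline.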

The nature of assay [4]: APR_HepG2_MicrotubuleCSK_24hr: Apredica 24-hour HepG2 Assay for Microtubule CSK Stabilty (AID 2282909). The settings on record: HepG2 microtubule cytoskeleton imaging, actives raise or lower the signal. Put shortly:
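Fixed HepG2 cells were stained for alpha-tubulin and imaged after 24 hr exposure to ten concentrations spanning 0.39–200 uM in 0.5% DMSO. Signal change was fitted in both directions relative to DMSO; taxol was the positive control.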

Assay [5] in a line: APR_HepG2_MitoticArrest_24hr: Apredica 24-hour HepG2 Assay for Mitotic Arrest (AID 2282910). Conditions: high-content imaging, actives raise or lower the signal. Put shortly: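 High-content imaging of fixed HepG2 cells labeled with Hoechst 33342 and anti-phospho-histone H3, after 24 h treatment. Ten concentrations 0.39 to 200 uM in duplicate, final DMSO 0.5%; changes fitted both directions relative to DMSO.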

A short description of assay [6]: APR_HepG2_MitoMembPot_24hr: Apredica 24-hour HepG2 Assay for Mitochondrial Membrane Potential (AID 2282911). Conditions: imaging, actives raise or lower the signal. Put shortly:
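HepG2 human liver cells were exposed 24 hr to compounds at 0.39–200 uM (final DMSO 0.5% v/v) in duplicate. MitoTracker Red CMXRos (250 nM, 30 min) was loaded before formaldehyde fixation; fluorescence was imaged by ArrayScan HCS and fitted bidirectionally versus DMSO.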

Assay [7] can be described thus: APR_HepG2_MitoMass_24hr: Apredica 24-hour HepG2 Assay for Mitochondrial Mass (AID 2282912). Conditions: high-content imaging, actives raise or lower the signal. The method in brief:
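Endpoint is MitoTracker Red CMXRos (250 nM, 30 min, pre-fixation) intensity from 20x high-content imaging, nuclei located by Hoechst. Human HepG2 cells received ten concentrations from 0.39 to 200 uM in 0.5% DMSO for 24 hr, duplicate wells. Bidirectional fit relative to DMSO.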

A short description of assay [8]: APR_HepG2_p53Act_24hr: Apredica 24-hour HepG2 Assay for p53 Activation (AID 2282913).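 Further: p53 protein immunofluorescence averaged per cell in HepG2 with Hoechst nuclei.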 The settings on record: high-content imaging, actives raise or lower the signal. Put shortly: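 HepG2 cells exposed 24 hr to compounds at 0.39–200 uM (10 concentrations, duplicate), final DMSO 0.5% v/v. After formaldehyde fixation and Triton permeabilization, p53 was immunolabeled (sheep anti-p53, Cy5 secondary) with Hoechst 33342 nuclear counterstain, then imaged by high-content fluorescence microscopy.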

The nature of assay [9]: APR_HepG2_CellCycleArrest_72hr: Apredica 72-hour HepG2 Assay for Cell Cycle Arrest (AID 2282914). The settings on record: high-content imaging, actives raise or lower the signal. The method in brief:
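HepG2 cells were exposed to compounds at 0.39–200 uM (0.5% v/v DMSO final, duplicates) for 72 hr, fixed in 3.7% formaldehyde, permeabilized and stained with Hoechst 33342. Nuclear DNA content was quantified by high-content imaging; gain or loss of signal was fitted bidirectionally against DMSO.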

A short description of assay [10]: APR_HepG2_CellLoss_72hr: Apredica 72-hour HepG2 Assay for Cell Loss (AID 2282915). Conditions: high-content imaging. Put shortly: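 Cell number comes from Hoechst 33342-labelled nuclei, imaged at 20x after 3.7% formaldehyde fixation. Dosing was 0.39–200 uM, ten concentrations in duplicate, 0.5% DMSO final, for 72 h. Bidirectional fit relative to DMSO baseline.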

A short description of assay [11]: APR_HepG2_CellLoss_24hr: Apredica 24-hour HepG2 Assay for Cell Loss (AID 2282908).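 On AC50: fit in both directions so a hit may be cell loss or gain.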 Conditions: high-content imaging. Put shortly: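 Nuclei stained with Hoechst 33342 after formaldehyde fixation (3.7%) were imaged at 20x to count cells. Exposure lasted 24 hr, at ten concentrations from 0.39 to 200 uM in duplicate, with 0.5% v/v DMSO. Fit bidirectional, relative to DMSO.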

The nature of assay [12]: APR_HepG2_CellCycleArrest_1hr: Apredica 1-hour HepG2 Assay for Cell Cycle Arrest (AID 2282666). Conditions: high-content imaging, actives raise or lower the signal. Put shortly:
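Cell cycle arrest scored from nuclear DNA content (Hoechst 33342) using high-content imaging of fixed HepG2 cells after 1 h treatment across 0.39–200 uM, in duplicate. Gain or loss fitted relative to 0.5% DMSO.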

The nature of assay [13]: APR_HepG2_CellLoss_1hr: Apredica 1-hour HepG2 Assay for Cell Loss (AID 2282668).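 Further: curves fitted both ways against DMSO so gain or loss of cells counts.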 Conditions: high-content imaging. The method in brief: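 Cell number comes from high-content imaging of Hoechst-labelled nuclei in fixed HepG2 cells. Cells were exposed for 1 h to ten concentrations from 0.39 to 200 uM in 0.5% DMSO. Gain or loss was fitted against DMSO controls.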
A short description of assay [14]: APR_HepG2_MicrotubuleCSK_1hr: Apredica 1-hour HepG2 Assay for Microtubule CSK Stabilty (AID 2282669). The settings on record: HepG2 microtubule cytoskeleton imaging, actives raise or lower the signal. The method in brief:
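Alpha-tubulin immunofluorescence, imaged by automated high-content microscopy with Hoechst nuclear segmentation, measured cytoskeletal change after 1 h dosing of HepG2 at 0.39–200 uM in 0.5% DMSO. Activity fitted in both directions relative to DMSO.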

Assay [15] is described as follows: APR_HepG2_NuclearSize_1hr: Apredica 1-hour HepG2 Assay for Nuclear Size (AID 2282670). The settings on record: high-content imaging, actives raise or lower the signal. Put shortly:
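Nuclear size measured by high-content imaging of Hoechst 33342 nuclear stain after formaldehyde fixation; human HepG2 line exposed 1 hr to compounds at 0.39–200 uM in 0.5% DMSO, with bidirectional curve fitting relative to DMSO.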

Assay [16] can be described thus: APR_HepG2_MitoticArrest_1hr: Apredica 1-hour HepG2 Assay for Mitotic Arrest (AID 2282672). The settings on record: high-content imaging, actives raise or lower the signal. The method in brief: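 Ten-point concentration series (0.39 to 200 uM, duplicates, 0.5% v/v DMSO) applied to human HepG2 liver cells for 1 hr. High-content imaging of phospho-histone H3 and Hoechst-stained nuclei after fixation and permeabilization; DMSO-normalised bidirectional fit.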

Assay [17] can be described thus: APR_HepG2_P-H2AX_1hr: Apredica 1-hour HepG2 Assay for H2AX Phosphorylation (AID 2282673). The settings on record: high-content imaging, actives raise or lower the signal. Put shortly: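 Phospho-H2A.x immunofluorescence (1:200, FITC secondary) plus Hoechst nuclear stain, quantified by high-content imaging in HepG2 after 1 hr compound exposure. Ten concentrations, 0.39 to 200 uM, in duplicate with 0.5% DMSO; fit both directions against DMSO.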

The nature of assay [18]: APR_HepG2_MitoMass_1hr: Apredica 1-hour HepG2 Assay for Mitochondrial Mass (AID 2282674). Conditions: high-content imaging, actives raise or lower the signal. Put shortly:
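Mitochondrial mass is taken from MitoTracker Red CMXRos (250 nM, 30 min, pre-fixation) fluorescence imaged at 20x in HepG2 cells. Exposure lasted 1 hr across ten concentrations, 0.39 to 200 uM, 0.5% DMSO; DMSO baseline, bidirectional fitting.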

The nature of assay [19]: APR_HepG2_MitoMembPot_1hr: Apredica 1-hour HepG2 Assay for Mitochondrial Membrane Potential (AID 2282675). Conditions: imaging, actives raise or lower the signal. Put shortly: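 Mitochondrial membrane potential read as MitoTracker Red CMXRos intensity by automated imaging of fixed HepG2 cells. Dye at 250 nM for 30 min pre-fixation; compounds 0.39 to 200 uM for 1 hour, duplicate wells, 0.5% DMSO.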

Assay [20] in a line: APR_HepG2_StressKinase_1hr: Apredica 1-hour HepG2 Assay for Stress Kinase (AID 2282906). The settings on record: HepG2 stress kinase (phospho-c-Jun) imaging, actives raise or lower the signal. Put shortly:
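High-content imaging of phospho-c-Jun immunostaining (with Hoechst nuclear identification) after a 1 h exposure of HepG2 cells to 10 concentrations from 0.39 to 200 uM, final DMSO 0.5%. Fitted bidirectionally against DMSO.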

Values joined by “and” are separate entries in the source; they are usually repeats but may differ in a detail not shown here. Identical values can stand only once. Records with an inconclusive call do not appear. Active and inactive are the calls of the source. How the source made its calls, unless noted: active means hit-call score of the fitted dose curve at least 0.9, where 1 is the maximum; inactive means score below 0.9.

For the compound `Cc1ccccc1[N+](=O)[O-]`, the compound was called inactive in assay [1], in [2], in [3], in assay [4], in assay [5] and in assay [6]. The call in assay [7], in [8], in assay [9] and in assay [10] was inactive.
On to `NS(=O)(=O)C(F)(F)C(F)(F)C(F)(F)C(F)(F)C(F)(F)C(F)(F)C(F)(F)C(F)(F)F`, for which the outcome in [1], in [3], in assay [4], in assay [5] and in [7] was inactive. Further, the AC50 in assay [2] was 62.5 µM (active); in assay [11], 93.4 µM (active); in [6], 72.5 µM (active); in assay [8], 101 µM (active); in assay [9], 46.1 µM (active); in [10], 63.4 µM (active).
With `CN(C)c1nc(=O)n(C2CCCCC2)c(=O)n1C`, the compound was classed as inactive in assay [12], in [13], in [14], in assay [15], in assay [16] and in assay [17]. Further, the result in [18], in assay [19], in assay [2], in [20], in assay [3] and in assay [11] was inactive. In addition, the compound was classed as inactive in [4], in [5], in [6], in assay [7], in assay [9] and in assay [10].
As to `CC1=C2C[C@H]3[C@@H](CC=C4C[C@@H](O)CC[C@@]43C)[C@@H]2CC[C@]12O[C@@H]1C[C@H](C)CN[C@H]1[C@H]2C`, the outcome in assay [1], in assay [2], in [3], in [4], in assay [6] and in assay [8] was inactive. In addition, in [9], the outcome was inactive. Further, the values for the concentration at half-maximal activity (AC50) in assay [5], in [7] and in assay [10] were 23.8 µM (active), 35.4 µM (active) and 25.3 µM (active), respectively.
Regarding `CC(c1ccc(O)cc1)(c1ccc(O)cc1)c1ccc(O)cc1`, the result in [2], in [3], in assay [4] and in assay [9] was inactive. The AC50 is 113 µM (active) in assay [11]; 107 µM (active) in [5]; 29.5 µM (active) in [6]; 109 µM (active) in assay [7]; 104 µM (active) in assay [8]; 115 µM (active) in [10].
With `CCCCCCCCCc1ccc(O)cc1`, the compound was classed as inactive in assay [1], in assay [2], in assay [3], in assay [11], in assay [4] and in assay [5]. Moreover, the outcome in assay [6], in [7], in assay [8], in [9] and in assay [10] was inactive.
Regarding `Oc1ccc(C(c2ccc(O)cc2)(C(F)(F)F)C(F)(F)F)cc1`, the AC50 was 102 nM (active) and 189 nM (active) and 262 nM (active) in assay [1]; 36.7 µM (active) in [10]. The compound was classed as inactive in [2], in assay [3], in [4], in [5], in assay [6] and in assay [7]. The outcome in assay [8] and in assay [9] was inactive.
